± gives the standard deviation.
Test system: THP-1
Assay: THP-1 cell loss relative to DMSO control; higher = more host cell loss (toxicity); extreme values may be limits of the assay
Conditions: 10 µM; 4 days; infection: M. tuberculosis H37Rv
Procedure: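 OICR kinase inhibitor library screened in duplicate at 10 uM against M. tuberculosis-infected THP-1 macrophages, 4 days at 37 C. THP-1 cell loss (cytotoxicity or loss of adherence) was quantified from Hoechst-stained nuclei counts by high-content imaging and normalised to the 1% DMSO control; 100 = complete loss of host cells.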

Structure (SMILES)	THP-1 cell loss [%]
O=C1C(Cl)=C(NCCN2CCOCC2)C(=O)c2ncccc21	93.7 ± 8.8
Cc1cc(C(C)Nc2ccccc2)c2nc(N3CCOCC3)cc(=O)n2c1 (stereo unspecified)	10.5 ± 5.8
Nc1[nH]nc2nc3ccccc3nc12	3.97 ± 5.6
CCOc1cc(N2CCC(O)CC2)ccc1Nc1ncc2c(n1)N(C)c1ccccc1C(=O)N2C	100
Cc1cc2c(F)c(Oc3ncnn4cc(OC[C@@H](C)O)c(C)c34)ccc2[nH]1 [Brivanib]	25.4 ± 0.91
CC[C@@H]1C(=O)N(C)c2cnc(Nc3ccc(C(=O)NC4CCN(C)CC4)cc3OC)nc2N1C1CCCC1	100
